# Source: PubChem
# Most compounds without a hit are left out; they make up all but 1.2% or so of the library.
# CIT2-GFP yeast: modulators of TOR pathway CIT2-GFP in S. cerevisiae | GFP response vs DMSO, % at 10 µM | S. cerevisiae CIT2-GFP strain, flow cytometry, 3 h; 100 means same as DMSO wells | actives 0.065% (n = 320,000) | AID 2029;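 active = GFP response relative to DMSO above a set limit, near the screen mean plus 3 SD, cut at about 150% in these data; inconclusive = Fewer than 70 cells measured for a yeast strain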;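 also: ratio of well median GFP fluorescence to mean of DMSO wells on the plate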
# RPL19A TOR yeast: modulators of TOR pathway RPL19A-GFP in S. cerevisiae; S. cerevisiae RPL19A-GFP strain, flow cytometry, 3 h; hits give low values; percent response vs DMSO, % at 10 µM; actives 0.3% (n = 330,000);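 active = percent response vs DMSO below 50%; inconclusive = fewer than 70 events counted for the yeast strain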;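 also: median channel GFP fluorescence of the barcoded RPL19A-GFP strain; ratio of sample median GFP to plate DMSO average so 100% = DMSO; lower means less RPL19A-GFP as with rapamycin TOR inhibition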
# LAP4 TOR yeast: alters LAP4-GFP fluorescence in TOR pathway yeast screen. S. cerevisiae LAP4-GFP multiplex, flow cytometry GFP, 3 h; median GFP as percent of DMSO wells. GFP response vs DMSO, % at 10 µM. actives 0.34% (n = 320,000). AID 2023;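 active = GFP response vs DMSO above a set limit, about the screen mean plus 3 SD, cut at about 150% in these data; inconclusive = under 70 cell events counted for the yeast strain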
# AGP1-GFP MLPCN: yeast TOR pathway AGP1-GFP modulation; S. cerevisiae AGP1-GFP multiplex flow cytometry, 3 h; GFP as percent of DMSO wells; GFP response vs DMSO, % at 10 µM; actives 0.02% (n = 320,000);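 active = GFP response relative to DMSO above a set limit, near screen average plus 3 SD, cut at about 150% in these data; inconclusive = fewer than 70 cells counted for the yeast strain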;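 also: median GFP channel fluorescence of the gated AGP1 strain per well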
# MEP2 TOR yeast: modulators of TOR pathway MEP2-GFP in S. cerevisiae. S. cerevisiae MEP2-GFP strain, flow cytometry GFP, 3 h; 100% = DMSO control level. GFP response vs DMSO, % at 10 µM. actives 0.51% (n = 330,000);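 active = GFP response versus DMSO above a set limit, roughly screen mean plus 3 SD, cut at about 180% in these data; inconclusive = fewer than 70 cells counted for a yeast strain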;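 also: median GFP fluorescence of the barcode-gated MEP2-GFP cells per well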
# Pemphigus Ab inh: inhibitors of pemphigus antibody binding to human desmoglein-3; P32926; DSG3-coupled beads, scFv-anti-DSG3-GFP binding, flow cytometry; hits give low values; binding (percent of control), % at 10 µM; actives 0.48% (n = 310,000);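 active = binding more than 3 SD below its plate's average and above zero; inconclusive = below that plate limit but binding exactly zero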;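 also: hits lower antibody fragment binding to DSG3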
# An asterisk follows results filed as active; ? = inconclusive; nt = not tested or not shown; [ ] = remark or other dose.
SMILES,CIT2-GFP yeast,RPL19A TOR yeast,LAP4 TOR yeast,AGP1-GFP MLPCN,MEP2 TOR yeast,Pemphigus Ab inh
O=C(Nc1ccc(Cl)cc1)C1CCCN(c2cnccn2)C1 (configuration not stated),92,95,100,91,97,132
Cc1cccc(C)c1NC(=O)C1CCCN(CCCc2ccccc2)C1 (configuration not stated),nt,nt,nt,nt,nt,109
CC(C)[C@H](NS(=O)(=O)c1ccccc1)C(=O)OCC(=O)Nc1cccc(S(N)(=O)=O)c1,88,93,99,97,93,nt
O=[N+]([O-])c1ccc(S(=O)(=O)NCC(c2cccnc2)N2CCc3ccccc32)cc1 (configuration not stated),94,98,103,99,93,100
CN=C1SC(C(=O)Nc2ccccc2Cl)CC(=O)N1c1ccc(OC(F)(F)Cl)cc1 (configuration not stated),107,101,104,104,101,98
O=C(Cn1cnc2ccccc2c1=O)Nc1nc2ccccc2s1,90,101,95,97,98,65*
O=C(Nc1ccc(Cc2ccc(NC(=O)C3CC3)cc2)cc1)C1CC1,93,90,92,90,86,88
O=C1CSC(c2ccncc2)N1Cc1ccco1 (configuration not stated),98,100,100,108,107,80*
CN(C)S(=O)(=O)c1cccc(NC(=O)C2CCN(S(=O)(=O)c3cccs3)CC2)c1,92,91,97,99,91,94
Cc1ccc(OCC(=O)NCCCNC(=O)c2ccccn2)cc1,103,107,102,95,111,97
Cc1cc(=O)oc2cc(OCC(=O)Nc3ccc(S(=O)(=O)N(C)C)cc3)ccc12,102,99,103,102,101,71*
Cc1ccc(CCN2CC(C(=O)NCCCN(C)Cc3ccccc3)CC2=O)cc1 (configuration not stated),100,97,86,99,188*,100
O=C(OCC(=O)c1ccccc1Br)c1ccncc1,94,93,99,90,94,105
O=C(COc1c(Br)cc(Br)c2cccnc12)N1CCCCC1,96,98,123,97,120,104
CC1CCCN(C(=O)c2ccc(Cl)c(S(=O)(=O)N3CCCCCC3)c2)C1 (configuration not stated),103,98,102,98,96,?
Cc1nnc(SCCC(=O)Nc2ccccc2Cl)o1,100,101,93,101,99,99
O=S(=O)(c1cccc(Br)c1)N1CCN(c2ccnc3cc(Cl)ccc23)CC1,174*[may fluoresce green],95,110,123,113,117
CC(=O)N=c1c(C#N)cc2c(=O)n3cccc(C)c3nc2n1Cc1ccco1,?,55,97,15,198*[may fluoresce violet],102
COc1cccc(NC(=O)COC(=O)C2=NN(c3ccccc3)C(=O)CC2)c1,105,98,100,101,103,nt
O=C(NCCCN1CCOCC1)C(=O)N/N=C/c1ccc2c(c1)OCO2,?,47*[may fluoresce violet],105,?,298*[may fluoresce violet],100
Fc1ccc(C(c2nnnn2Cc2cccs2)N2CCN(C3CCCC3)CC2)cc1 (configuration not stated),96,99,91,98,104,100
O=C(OCc1cccc([N+](=O)[O-])c1)c1cnccn1,92,82,91,25,175*,97
OC(COc1ccccc1CNCc1cccnc1)CN1CCc2ccccc2C1 (configuration not stated),?,53,89,18,588*[may fluoresce violet],112
CC(C)[C@H](NC(=O)c1ccco1)C(=O)OCC(=O)Nc1ccc(Cl)c(S(=O)(=O)N(C)C)c1,?,21*[may fluoresce violet],59,?,178*[may fluoresce violet],100
CCNC(=O)CSc1nnc(-c2ccccc2)n1-c1ccc(OCC)cc1,102,102,99,99,103,97
SMILES,CIT2-GFP yeast,RPL19A TOR yeast,LAP4 TOR yeast,AGP1-GFP MLPCN,MEP2 TOR yeast,Pemphigus Ab inh
COc1ccccc1N1CCN(C(=O)C(Sc2ccccc2)c2ccccc2)CC1 (configuration not stated),?,40*[may fluoresce violet],93,nt,261*[may fluoresce violet],113
O=C(NCCCN1CCOCC1)c1cc2c([nH]c3ccccc32)c(-c2cccc(Br)c2)n1,?,19*[may fluoresce violet],100,48,344*[may fluoresce violet],111
C=CC[C@H](CC(=O)OC(C)(C)C)C(=O)OC[C@@H]1CCCN1C(=O)[C@@H](CC=C)CC(=O)N[C@H](CO)Cc1ccccc1,108,108,116,113,110,103
COc1cccc(NC(=O)[C@@H]2CCCN2C(=O)[C@@H]2Cc3ccccc3CN2C(=O)OC(C)(C)C)c1,?,19*[may fluoresce violet],78,16,159,99
CCOP(=O)(OCC)C(Nc1cccc([N+](=O)[O-])c1)c1ccc(N(C)C)cc1 (configuration not stated),86,86,103,77,103,102
O=c1c2cc([N+](=O)[O-])ccc2sn1-c1ccccc1,nt,nt,nt,nt,nt,66*
NC(=O)CC12CC3CC(C1)CC(CC(N)=O)(C3)C2,98,99,101,105,101,98
CCOC(=O)[C@H]1[C@H]2COc3ccc(OC)cc3[C@@H]2N2C(=O)CN(CCc3c[nH]c4ccccc34)C(=O)[C@@]12C,96,99,90,97,94,105
COc1ccc(CN(C(=O)c2snc(C(N)=O)c2N)C(C(=O)NC2CCCC2)c2cc(OC)ccc2OC)cc1 (configuration not stated),?,41*[may fluoresce violet],74,?,302*[may fluoresce violet],nt
COc1ccc(N2CCN(CCCNC(=O)C(=O)c3c(C)[nH]c4ccccc34)CC2)cc1,92,100,93,96,104,102
O=C(Nn1c(Cc2ccccc2)nc2ccccc2c1=O)c1c(O)c2cccc3c2n(c1=O)CCC3,93,95,103,103,91,106
COc1ccc(Cc2nnc(NC(C)=O)s2)cc1,98,98,92,96,97,102
Cc1c(C(=O)NCCN2CCOCC2)oc2ccc(Br)cc12,87,93,108,105,91,104
CCC(=O)N(Cc1ccco1)c1nc(-c2ccc(OC)cc2)cs1,107,98,101,112,107,98
CCOC(=O)c1c2ccccc2[n+]([O-])n1[C@@H](C)C(N)=O,?,30*[may fluoresce violet],105,?,281*[may fluoresce violet],131
Cc1nc(Nc2ccccc2F)c2oc3ccccc3c2n1,103,96,107,86,97,100
O=CNn1cnc2c(oc3nc(-c4ccccc4)cc(-c4ccco4)c32)c1=O,107,112,103,96,101,78*
O=C(/C=C1\C(=O)Nc2ccccc21)/C=C1\C(=O)Nc2ccccc21,nt,nt,nt,nt,nt,89
CCOC(=O)c1[nH]c2cc3c(cc2c1CCCN1C(=O)c2ccccc2C1=O)OCCO3,99,96,105,102,96,-29*
O=C1CN(c2ccc(Cl)cc2)C(=O)CN1NC(=S)Nc1ccc(Cl)cc1,107,103,101,105,105,61*
CC(=O)c1ccc(OCC(=O)NC(=O)NC2CCCC2)cc1,nt,nt,nt,nt,nt,100
CCCCc1nc2cc(C(=O)N3CCN(c4cnccn4)CC3)ccc2o1,98,99,102,100,96,90
O=C(c1ccccc1)c1ccc[nH]1,nt,nt,nt,nt,nt,125
